Results reported in PubChem BioAssay AID1159580 (chemical genetic matrix, 2015).
The whole screen tested about 5,500 compounds, of which about 2,000 (36%) were called active. Roughly 18% stayed inconclusive and do not appear here. Rule as the data show it: active = normalized growth mostly below about 0.91 (no sharp cut-off); inconclusive = no clear call, values can overlap the other calls; inactive = mostly above about 0.92. The list shows a part of the results.

Assay: chemical genetic growth profiling, strain panel (AID 1159580);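 also: tested at 20 µM; growth read once vehicle control cultures reached saturation at 30 °C; 1 = growth at the plate median or of vehicle wells; lower values mean less growth of the strain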
Conditions: growth OD

Measured: normalized growth

COc1cc(-c2oc3cc(O)ccc3c(=O)c2O)cc(OC)c1OC
inactive: S. cerevisiae deletion strains, locus YAL013W, strain DEP1, hits give low values 1.01 | S. cerevisiae deletion strains, locus YBR021W, strain FUR4, hits give low values 1.02 | S. cerevisiae deletion strains, locus YBR229C, strain ROT2, hits give low values 1.01 | S. cerevisiae deletion strains, locus YCL029C, strain bik1, hits give low values 1.01 | S. cerevisiae deletion strains, locus YDL035C, strain GPR1, hits give low values 1 | S. cerevisiae deletion strains, locus YDL074C, strain BRE1, hits give low values 0.996 | S. cerevisiae deletion strains, locus YDL101C, strain DUN1, hits give low values 0.999 | S. cerevisiae deletion strains, locus YDL134C, strain PPH21, hits give low values 1 | S. cerevisiae deletion strains, locus YDL185W, strain tfp1, hits give low values 0.996 | S. cerevisiae deletion strains, locus YDL192W, strain arf1, hits give low values 0.999 | S. cerevisiae deletion strains, locus YDR101C, strain arx1, hits give low values 1 | S. cerevisiae deletion strains, locus YDR150W, strain NUM1, hits give low values 1.01 | S. cerevisiae deletion strains, locus YDR162C, strain NBP2, hits give low values 0.989 | S. cerevisiae deletion strains, locus YDR318W, strain mcm21, hits give low values 1.02 | S. cerevisiae deletion strains, locus YDR388W, hits give low values 0.999 | S. cerevisiae deletion strains, locus YDR502C, strain sam2, hits give low values 1 | S. cerevisiae deletion strains, locus YEL061C, strain CIN8, hits give low values 0.998 | S. cerevisiae deletion strains, locus YER110C, hits give low values 1.01 | S. cerevisiae deletion strains, locus YER155C, strain BEM2, hits give low values 1.02 | S. cerevisiae deletion strains, locus YER167W, strain BCK2, hits give low values 1.02 | S. cerevisiae deletion strains, locus YGL078C, strain dbp3, hits give low values 0.995 | S. cerevisiae deletion strains, locus YGL086W, strain mad1, hits give low values 1.02 | S. cerevisiae deletion strains, locus YGL248W, strain PDE1, hits give low values 1 | S. cerevisiae deletion strains, locus YGR078C, strain PAC10, hits give low values 0.989 | S. cerevisiae deletion strains, locus YGR135W, strain pre9, hits give low values 0.981 | S. cerevisiae deletion strains, locus YGR229C, strain SMI1, hits give low values 0.98 | S. cerevisiae deletion strains, locus YGR252W, strain gcn5, hits give low values 1.06 | S. cerevisiae deletion strains, locus YHR030C, strain SLT2, hits give low values 1.01 | S. cerevisiae deletion strains, locus YHR079C, strain IRE1 (second series), hits give low values 1.01 | S. cerevisiae deletion strains, locus YHR094C, strain hxt1, hits give low values 1.01 | S. cerevisiae deletion strains, locus YHR129C, strain ARP1, hits give low values 0.998 | S. cerevisiae deletion strains, locus YHR200W, strain rpn10, hits give low values 1.01 | S. cerevisiae deletion strains, locus YIL066C, strain RNR3, hits give low values 1 | S. cerevisiae deletion strains, locus YIL073C, strain SPO22, hits give low values 1.05 | S. cerevisiae deletion strains, locus YIL125W, strain kgd1, hits give low values 1.01 | S. cerevisiae deletion strains, locus YIR030C, strain dcg1, hits give low values 1.01 | S. cerevisiae deletion strains, locus YJL095W, strain BCK1, hits give low values 0.984 | S. cerevisiae deletion strains, locus YJL134W, strain LCB3, hits give low values 0.996 | S. cerevisiae deletion strains, locus YJL168C, strain set2, hits give low values 1.01 | S. cerevisiae deletion strains, locus YJL187C, strain SWE1 (second series), hits give low values 0.99 | S. cerevisiae deletion strains, locus YJR043C, strain POL32, hits give low values 1.01 | S. cerevisiae deletion strains, locus YJR075W, strain HOC1, hits give low values 1.01 | S. cerevisiae deletion strains, locus YKL009W, strain mrt4, hits give low values 1.04 | S. cerevisiae deletion strains, locus YKL068W, hits give low values 0.998 | S. cerevisiae deletion strains, locus YKL085W, strain MDH1 (second series), hits give low values 1.02 | S. cerevisiae deletion strains, locus YKL085W, strain MDH1, hits give low values 1.02 | S. cerevisiae deletion strains, locus YKL190W, strain CNB1, hits give low values 1.01 | S. cerevisiae deletion strains, locus YKR001C, strain vps1, hits give low values 1.01 | S. cerevisiae deletion strains, locus YLR039C, strain RIC1, hits give low values 1.02 | S. cerevisiae deletion strains, locus YLR058C, strain SHM2, hits give low values 0.999 | S. cerevisiae deletion strains, locus YLR102C, strain apc9, hits give low values 1.01 | S. cerevisiae deletion strains, locus YLR262C, strain YPT6, hits give low values 0.979 | S. cerevisiae deletion strains, locus YLR268W, strain sec22, hits give low values 1 | S. cerevisiae deletion strains, locus YLR330W, strain CHS5, hits give low values 1 | S. cerevisiae deletion strains, locus YLR342W, strain FKS1 (second series), hits give low values 1.05 | S. cerevisiae deletion strains, locus YLR371W, strain rom2, hits give low values 1.02 | S. cerevisiae deletion strains, locus YLR418C, strain cdc73, hits give low values 0.974 | S. cerevisiae deletion strains, locus YML016C, strain PPZ1, hits give low values 1 | S. cerevisiae deletion strains, locus YML032C, strain rad52, hits give low values 1.03 | S. cerevisiae deletion strains, locus YML124C, strain tub3, hits give low values 1.01 | S. cerevisiae deletion strains, locus YMR078C, strain ctf18, hits give low values 1.02 | S. cerevisiae deletion strains, locus YMR223W, strain ubp8, hits give low values 1.01 | S. cerevisiae deletion strains, locus YMR263W, strain SAP30, hits give low values 1.01 | S. cerevisiae deletion strains, locus YMR307W, strain GAS1, hits give low values 0.995 | S. cerevisiae deletion strains, locus YNL067W, strain RPL9B, hits give low values 0.986 | S. cerevisiae deletion strains, locus YNL128W, strain TEP1, hits give low values 0.996 | S. cerevisiae deletion strains, locus YNL153C, strain GIM3, hits give low values 0.986 | S. cerevisiae deletion strains, locus YNL233W, strain BNI4, hits give low values 0.969 | S. cerevisiae deletion strains, locus YNL250W, strain rad50, hits give low values 1 | S. cerevisiae deletion strains, locus YNL271C, strain bni1, hits give low values 1.02 | S. cerevisiae deletion strains, locus YNL298W, strain CLA4, hits give low values 1.01 | S. cerevisiae deletion strains, locus YNL307C, strain MCK1, hits give low values 1.02 | S. cerevisiae deletion strains, locus YNL322C, strain KRE1, hits give low values 1 | S. cerevisiae deletion strains, locus YNR052C, strain pop2, hits give low values 1.02 | S. cerevisiae deletion strains, locus YOL006C, strain TOP1, hits give low values 0.999 | S. cerevisiae deletion strains, locus YOL012C, strain htz1 1.14 | S. cerevisiae deletion strains, locus YOL147C, strain pex11, hits give low values 1.01 | S. cerevisiae deletion strains, locus YOR061W, strain CKA2, hits give low values 1 | S. cerevisiae deletion strains, locus YOR069W, strain VPS5, hits give low values 1 | S. cerevisiae deletion strains, locus YOR136W, strain idh2, hits give low values 1.02 | S. cerevisiae deletion strains, locus YOR144C, strain elg1, hits give low values 1 | S. cerevisiae deletion strains, locus YOR184W, strain ser1, hits give low values 1.04 | S. cerevisiae deletion strains, locus YOR316C, strain cot1, hits give low values 1 | S. cerevisiae deletion strains, locus YPL055C, strain LGE1, hits give low values 1 | S. cerevisiae deletion strains, locus YPL241C, strain CIN2, hits give low values 1.01 | S. cerevisiae deletion strains, locus YPR119W, strain clb2, hits give low values 1 | S. cerevisiae deletion strains, locus YPR141C, strain kar3, hits give low values 1.01 | S. cerevisiae deletion strains, locus YPR163C, strain tif3, hits give low values 0.991 | S. cerevisiae deletion strains, locus YPR167C, strain met16, hits give low values 1.01 | S. cerevisiae deletion strains, strain wtn01, hits give low values 1 | S. cerevisiae strains, strain wild type, hits give low values 0.994
